Growth data for 40 compounds are collected here from PubChem BioAssay (NCI).

Structures are written as SMILES. About 83,000 compounds went through this panel and 20% of them were active in at least one assay; those are over-represented in the sample as a whole.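 Cells were grown in 96-well plates and exposed to the test compound at a single concentration for 48 hours; results are reported as percent growth, with values below 10 considered active.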 Activity calls are given as the source filed them.

In the experiment the test system is MOLT-4 leukemia. The experiment in a line: NCI-60 one-dose screen, 48 h (100 = growth as untreated, 0 = no growth, -100 = all killed). The settings on record: 10 µM unless noted. The procedure:
Growth inhibition of the MOLT-4 human tumor cell line is measured as a screen for anti-cancer activity. Cells are grown in 96 well plates and exposed to the test compound for 48 hours. Compounds are tested at a single concentration, which is 10^-5 M for most compounds. The reported endpoint is percent growth (GI% or GIPRCNT), where numbers from 0 - 100% represent growth inhibition, and numbers from -100% - 0 represent cell death. For example, a value of 40 represents 60% growth inhibition. A value of 0 means no net growth occurred over the course of the experiment. A value of -40 indicates 40% of cells at the beginning of the experiment died by the end of the experiment. A value of -100 means all cells are dead at the end of the experiment.
NCI-60 Human Tumor Cell Lines Screen was performed using the standard one-dose NCI protocol, which is described in more detail at https://dtp.cancer.gov/discovery_development/nci-60/default.htm.
Compounds with GIPRCNT values below 10 were considered active. Activity score was based on GIPRCNT using the following formula: […]
Score is 0 for GIPRCNT values of 100 or above, 50 for GIPRCNT values of 0, and 100 for GIPRCNT values of -100.
For the compound `O=C(CCCCCCN1CC(=O)N2[C@@H](c3ccc(Cl)cc3)c3[nH]c4ccccc4c3C[C@H]2C1=O)NO`, the growth is 32.3% (inactive).
Next, `CCCCn1sc(=O)n(Cc2ccc(CNC(=O)OCc3ccc4c(Cl)cc(Cl)c(O)c4n3)cc2)c1=O`: 33.5% (inactive); `C#Cc1cccc(Oc2ccc(NC(=O)CCl)cc2)c1`: 0.835% [8.25 µM] (active); `CC(CN)[C@@H]1CC[C@]2(CO)CC[C@]3(C)[C@H](CC[C@@H]4[C@@]5(C)CCC(N)C(C)(C)[C@@H]5CC[C@]43C)[C@@H]12` (stereo not given in full): -35.1% (active).
For `C/C(=N\Nc1nc(C)cs1)c1cc2ccccc2o1`, the growth is 85.9% (inactive).
To `O=C(Nc1ncc(Cc2ccccc2Cl)s1)c1cccs1` belongs 61.7% (inactive); to `c1ccc2cc(Cn3c[n+](Cc4ccc5ccccc5c4)c4ccccc43)ccc2c1`, -27.1% (active).
Consider `Cc1nn(-c2ccccc2)c(N2CCCCC2)c1/C=N/NC(=O)Cn1c(=O)sc2ccccc21`, for which the growth was 54.7% (inactive).
Next, `O=S(=O)(c1ccccc1)N1CCCN(c2nc(-c3ccccc3)nc3nc(-c4ccccc4)oc23)CC1`: 100% (inactive); `O=C(c1ccc(Cl)cc1Cl)N1c2ccccc2Sc2ccccc21`: 26.4% (inactive); `COCC[C@H]1CCC/C=C/[C@@H]2C[C@H](O)C[C@H]2[C@H](O)/C=C/C(=O)O1`: 7.61% (active).
Consider `CC[C@]12C=CCN3CC[C@@]4(c5ccc(OC)cc5N(C)[C@H]4[C@@](O)(C(=O)OC)[C@@H]1OC(=O)CCCN1CCOCC1)[C@@H]32`, for which the growth is 102% (inactive).
Next, `COc1ccc(OC)c(-c2cn3nc(-c4c[nH]c5ccc(Br)cc45)sc3n2)c1`: 48.8% (inactive); `Cc1cc(N2CCCCC2)nc(N2CCN(CC(=O)Nc3ccc4c(ccn4Cc4ccccc4)c3)CC2)n1`: 52.6% (inactive).
Next, `c1ccc(CNc2ccc3nc(CCC4CCCCC4)[nH]c3c2)cc1`: 51.2% (inactive).
Turning to `COC1=CC(c2ccc[nH]2)=N/C1=C\c1[nH]c(C)c(CC(=O)OCc2ccccc2)c1C`, the growth is 2.34% (active).
Next, `COc1ccc(-c2ccc(=O)oc2C#Cc2cc(OC)c(OC)c(OC)c2)cc1O`: 18.4% (inactive); `CCOC(=O)/C=C/c1c(C)[nH]c(=O)[nH]c1=O`: 61.3% (inactive).
For the compound `Cn1c(O)c(C(/C=C/c2ccccc2)=Nc2ccccc2N)c(=O)n(C)c1=O`, the growth was -43.5% (active).
Next, `CCOC(=O)C1=C(c2ccccc2)N=c2s/c(=C/c3ccc(Br)cc3)c(=O)n2C1c1ccc(O)cc1` (stereo not given): 68% (inactive); `Cc1ccc(C)c(-n2c(-c3ccc(Br)cc3)csc2=NC(=O)c2ccccc2F)c1`: 30.5% (inactive).
For `CCOC(=O)c1cn2ncnc(Oc3ccc(NC(=O)NC4CC4)c(F)c3)c2c1C`, the growth is 104% (inactive).
`C[Se]C(=O)CC1=C2C=C(F)C=CC2/C(=C\c2ccc(S(C)=O)cc2)C1C` (stereo not given): the growth was 6.51% (active).
Next, `CCOC(=O)c1c(C)c2c(n1C)CSc1cc(S(=O)(=O)c3ccccc3)c(=O)[nH]c1-2`: 41.5% [100 µM] (inactive); `CCCCc1oc2ccccc2c1C(=O)c1ccc(O)cc1`: 59.7% (inactive); `O=C(Nc1ccccc1)c1sc(-c2ccccc2)cc1O`: 95.2% (inactive).
Next, `COc1cccc(/C=C/C(=O)c2cc3c(N)c(C(=O)Nc4cccc(Cl)c4C)sc3nc2C)c1`: 14.3% (inactive); `COc1ccc(-c2cn(-c3ccc(Cl)cc3)c(SCC(=O)c3ccc([N+](=O)[O-])cc3)n2)cc1`: 83.5% (inactive).
To `CC[C@H](Nc1nc(N)nc(C)c1C#N)c1nc2cccc(NCCCCCC(=O)NO)c2c(=O)n1-c1ccccc1` belongs 30.7% (inactive); to `O=C(Cn1nnc2ccccc21)N/N=C/c1ccccc1F`, 104% (inactive); to `N#Cc1c(-c2cccc([N+](=O)[O-])c2)cc(-c2ccc(Nc3nc(Nc4ccc(F)cc4)nc(Nc4ccc(F)cc4)n3)cc2)nc1N`, 84.6% (inactive).
For the compound `O=C(NCc1ccc2c(c1)OCO2)NCC1CCCC(CNC(=O)NCc2ccc3c(c2)OCO3)C1` (stereo not given), the growth is 92.9% (inactive).
With `O=C1NC(=C(Cl)Cl)/C(=N/S(=O)(=O)NCCc2c[nH]c3ccccc23)N1`, the growth is 18% (inactive).
Next, `CCOC(=O)c1c(C)nc2c(c1N)CC(=O)N2Cc1cc(OC)c(OC)c(OC)c1`: 52.1% (inactive).
To `Cc1ccc(-c2csc(NC(=O)N3CCN(c4cc5c(cc4F)c(=O)c(C(=O)O)cn5C4CC4)CC3)n2)cc1` belongs 3.49% (active).
To `COCCCOc1cc(C[C@@H](C[C@H](N)[C@@H](O)C[C@H](C(=O)NCC(C)(C)C(N)=O)C(C)C)C(C)C)ccc1OC` belongs 103% (inactive).
Consider `COP(=O)(OC)c1nnn(-c2cccc([N+](=O)[O-])c2)c1C`, for which the growth was 101% (inactive).
As for `Cn1ncc2ccc(-c3nc(-c4ccccc4)[nH]c3-c3n[nH]c(=O)n3C3CC3)cc21`, the growth was 93.5% (inactive).
Next, `Cc1ccc(/C=C(\C#N)C(=O)Nc2ncc(Cc3cc(Cl)ccc3Cl)s2)o1`: 40.7% (inactive); `C[C@@H](CO)[C@@H]1CC[C@]2(C(=O)N3CCN(C)CC3)CC[C@]3(C)[C@H](CC[C@@H]4[C@@]5(C)CC[C@H](O)C(C)(C)[C@@H]5CC[C@]43C)[C@@H]12`: 39.2% (inactive).
